Source: PubChem (National Center for Advancing Translational Sciences (NCATS))
Compounds with a hit are over-represented: about 19% of the library has one in this group of screens.
TGFb SMAD3 inh = TGF-b pathway inhibition. AID 588855. HepG2 CAGA-GFP TGF-b/SMAD3 reporter, GFP fluorescence, 18 h; TGF-beta stimulated, 500 pg/mL final. Potency, µM (top dose mostly 46.1 µM), for inactives: top-dose activity, negative = inhibition, actives largely listed as inhibitors. 410,000 tested, 1.2% active; further: potency means the concentration at half of the fitted maximal effect; on the % scale 0 is the no-effect control and ±100 the full control effect; nearly all actives have a fitted effect of over 65% in size
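TGF-beta reporter screen: HEPG2 CAGA-GFP, 1% FBS, 500 pg/mL TGF-beta final, 18 h; per-cell GFP summed per well; curves fitted and categorized by class.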
DT40 TDP1 CPT = growth inhibition of DT40 Tdp1-/-;hTDP1 cells with camptothecin (screen for TDP1 inhibitors) | 420,000 tested, 12% active | Potency, µM (titrated, usually from 46.2 µM), for the others: at the highest dose activity change, negative = growth inhibition, most hits filed as inhibitors | chicken DT40 Tdp1-/-;hTDP1 cells + 20 nM CPT, ATP luminescence, 48 h | AID 686979; further: potency means the concentration at half of the fitted maximal effect; on the % scale 0 is the no-effect control and ±100 the full control effect; nearly all actives have a fitted effect of over 55% in size
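Cell growth measured by CellTiter-Glo luminescence after a minimum 48 h, 37 C compound exposure with 20 nM CPT in Tdp1-knockout DT40 cells stably expressing hTDP1, seeded 400/well; qHTS titration format.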
TDP1 inh = blocks human tyrosyl-DNA phosphodiesterase 1; recombinant TDP1, AlphaScreen DNA substrate cleavage; Potency, µM (doses to about 130 µM), inactives show top-dose activity change, negative = inhibition, most hits filed as inhibitors; 350,000 tested, 0.28% active; further: potency means the concentration at half of the fitted maximal effect; on the % scale 0 is the no-effect control and ±100 the full control effect; nearly all actives have a fitted effect of over 40% in size
Target sequence (Q9NUW8 whole entry, looked up): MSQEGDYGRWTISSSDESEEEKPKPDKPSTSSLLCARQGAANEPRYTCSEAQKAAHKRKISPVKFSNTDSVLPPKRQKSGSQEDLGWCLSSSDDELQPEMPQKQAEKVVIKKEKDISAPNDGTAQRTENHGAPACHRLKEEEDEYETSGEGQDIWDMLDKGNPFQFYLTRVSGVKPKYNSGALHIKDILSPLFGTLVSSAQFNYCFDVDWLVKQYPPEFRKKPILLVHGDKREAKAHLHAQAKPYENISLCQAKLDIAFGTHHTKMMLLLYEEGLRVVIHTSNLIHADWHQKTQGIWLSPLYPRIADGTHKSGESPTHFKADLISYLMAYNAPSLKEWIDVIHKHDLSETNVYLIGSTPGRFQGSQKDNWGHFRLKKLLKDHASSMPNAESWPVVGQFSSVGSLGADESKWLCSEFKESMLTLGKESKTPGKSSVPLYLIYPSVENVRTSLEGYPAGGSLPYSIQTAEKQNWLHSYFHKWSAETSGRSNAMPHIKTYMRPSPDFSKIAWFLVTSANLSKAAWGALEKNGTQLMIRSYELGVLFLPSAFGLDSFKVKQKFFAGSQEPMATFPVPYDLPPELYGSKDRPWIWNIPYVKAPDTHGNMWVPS
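E. coli-derived human Tdp1, 1 nM final. Cpd preinc 15 min RT; substrate 15 nM final, 5 min RT; AS bead mix 10 ug/ml final, 10 min RT. Signal loss = tyrosine-FITC cleavage. No-enzyme wells = max signal.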
HepG2 tox = HepG2 cytotoxicity, counter-screen for TGF-b inhibitors; HepG2 CAGA-GFP viability, ATP luminescence, 18 h; Potency, µM (doses to about 46.1 µM), inactives show at the highest dose activity change, negative = cytotoxicity, hits mostly cytotoxic; 410,000 tested, 0.76% active; further: potency means the concentration at half of the fitted maximal effect
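HepG2 CAGA-GFP cells (1000/well, DMEM with 1% FBS) received compound, then TGF-beta at 500 pg/mL final, and were incubated 18 hours at 37 degrees C. Viability was read by CellTiter-Glo luminescence. Media-only wells were set as complete cell-killing and DMSO as no toxicity.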
TDP1 cell noCPT = qHTS for Inhibitors of human tyrosyl-DNA phosphodiesterase 1 (TDP1): qHTS in cells in absence of CPT; DT40 Tdp1-/- hTDP1 cells, no CPT, ATP luminescence, 48 h; Potency, µM (highest dose often 46.2 µM), without a hit: top-dose activity change, negative = growth inhibition, actives largely listed as inhibitors; 420,000 tested, 15% active; AID 686978, 2013; further: potency means the concentration at half of the fitted maximal effect; on the % scale 0 is the no-effect control and ±100 the full control effect; nearly all actives have a fitted effect of over 55% in size
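Cells were dispensed at 400 per well, compounds added by pin tool, plates incubated ≥48 hr at 37 °C, then CellTiter-Glo added for 30 min at room temperature before luminescence reading. Line: DT40 Tdp1-/- complemented with hTDP1; camptothecin omitted.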
IL1B secr inh = inflammasome signaling inhibition, IL-1 beta readout; AID 743279; 360,000 tested, 4.7% active; THP-1 LPS/ATP IL-1B secretion, AlphaLISA, 16 h; active compounds read low; activity change, % at 57.5 µM; in the data active means activity change below about -50%; inconclusive means mostly about -30% to -49%; further: on the % scale 0 is the no-effect control and ±100 the full control effect
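Secreted IL-1B measured by AlphaLISA bead assay after 16 h compound exposure of THP-1 cells; compounds (final up to 57.5 uM) added 1 h before LPS (250 ng/mL) and ATP (1.25 mM) stimulation; lower signal means less secretion.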
The depositor's hits bear a star; ? = inconclusive; · = no result given; [ ] = another dose, or the depositor's remark. Unless noted, the call rests on the fitted dose curve; in most records, active means well fitted curve in the direction sought with a large enough effect; inconclusive means small, poorly fitted or top-dose-only effect, or another doubt; inactive means no such curve, though single readings can be large; an effect the other way counts as inactive or inconclusive.

SMILES	TGFb SMAD3 inh	DT40 TDP1 CPT	TDP1 inh	HepG2 tox	TDP1 cell noCPT	IL1B secr inh
Cc1ccn2c(=O)nc(SCC(=O)NC3CCCCC3)nc2c1	-17%	5%	·	23%	3%	-17
O=C(Cc1cccs1)Nc1ccc(-c2nc3ccccc3[nH]2)cc1	1%	?	-8%	-46%	21µM*	-53*
Cc1ccc(C(=O)Nc2cccc(C(O)c3ccccc3)c2)cc1 (centres undefined)	0%	-26%	·	-30%	?	-51*
Cc1cccc2nc3c(nc12)CCCC3	-26%	7%	·	-5%	-2%	-16
Cc1ccc(Cl)cc1N1CCN(C(=O)c2cc3c(-c4ccccc4F)nn(C)c3s2)CC1	1%	?	2%	7%	15µM*	·
Cc1ccc(NC(=O)c2cc(-c3ccco3)on2)cc1	6%	15µM*	2%	2%	?	-27
Cc1cc(C(=O)CSc2nc(N)cc(N)n2)c(C)n1-c1cccc(C(F)(F)F)c1	-18%	23µM*	8%	-4%	?	-11
CN(Cc1ccccc1)c1ccc(C=O)cc1	-15%	?	·	-1%	?	·
CCc1ccccc1Nc1cc(C(=O)NCc2ccc(C)cc2)c2ccccc2n1	-17%	21µM*	-2%	-33%	?	·
Cc1ccc(C(=O)C=Cc2ccc3c(c2)OCO3)c(C)c1	0%	?	·	-26%	?	?
Cc1cccc(NC(=O)c2cc3c([nH]c4ccccc43)c(C)n2)c1C	1%	6.5µM*	-1%	26%	?	-1
CC(=O)c1cccc(Nc2cc(C)nc3ccc(C)cc23)c1	?	?	·	-30%	?	-6
S=C(Nc1cccc(Cl)c1Cl)NC1CCN(Cc2ccccc2)CC1	0%	21µM*	4%	-32%	?	-81*
CCNc1ncc2nc(C)c(=O)n(-c3ccc(OC)cc3)c2n1	·	?	·	·	2.1µM*	·
O=C1NC(=O)/C(=C\c2cn(CC(=O)N3CCOCC3)c3ccccc23)S1	2%	10%	9%[0.0935 µM]	4%	3%	3
CCN1C[C@@H]2[C@@H]3C(=O)N(Cc4ccccc4)C(=O)[C@@H]3[C@](CC)(C1=O)N2C(=O)c1ccc(Cl)c(Cl)c1	-29%	16µM*	·	-8%	26µM*	-14
CC(N)c1csc(Nc2ncccn2)n1 (centres undefined)	1%	-11%	·	2%	?	1
CCc1ccc(C(=O)C(C)OC(=O)Cc2n[nH]c(=O)c3ccccc23)cc1 (centres undefined)	-24%	6.5µM*	2%	-3%	7.3µM*	6
COc1ccccc1/C=C/C=N/NC(=O)c1ccc2nc[nH]c2c1	·	·	7%	·	·	·
COc1ccc(CNC(=O)CSc2cc(=O)n(C)c3ccccc23)cc1	-7%	?	0%	-28%	16µM*	-23
C=C1CCC(C2CC(=O)OC2=O)C(=O)CCC2C1CC2(C)C (centres undefined)	·	9%	4%	·	-4%	·
Cc1ccc(-c2nc3cc(C)c(Br)c(C)n3c2CC2CCCCC2)cc1	·	?	·	·	13µM*	0
Cc1cccc(C(=O)NC(=S)NNC(=O)c2ccc(Cl)cc2)c1	?	?	8%	-41%	?	0
COc1ccc(Cl)cc1S(=O)(=O)N1CCN(Cc2cccc(F)c2)CC1	-34%	?	9%	-41%	?	·
O=C1CCCC/C=C\C[C@H](CC(=O)N(CCO)Cc2ccccc2)C(=O)NCCO1	4%	-22%	0%	-6%	-3%	9
SMILES	TGFb SMAD3 inh	DT40 TDP1 CPT	TDP1 inh	HepG2 tox	TDP1 cell noCPT	IL1B secr inh
C[C@@H](C(=O)N1CCNCC1)n1cc(CCCN=C(N)N)nn1	3%	-4%	5%	5%	-16%	7
COc1cc2ccccc2cc1C(=O)N1CCN(c2ccccc2O)CC1	?	?	3%	-14%	?	-18
CC1(C)CC2(C)OC2C2(C1)N=NC(=Nc1ccccc1)O2 (centres undefined)	2.8µM*	4.1µM*	·	-69%	4.1µM*	-99*
COc1cc(OC)cc(C(=O)N[C@H](C(=O)NCc2ccco2)C(C)C)c1	5%	29µM*	0%	-11%	15µM*	11
Clc1ccc(/C=N\Nc2ccccc2)cc1	2%	-19%	·	-8%	-26%	30
COC(=O)c1ccc(NC(=O)c2ccccc2N(C)S(=O)(=O)c2ccccc2)cc1	-6%	?	1%	-2%	21µM*	-19
CCn1c(N)c(C(=O)Nc2ccccc2C(=O)OC)sc1=S	3%	?	8%	0%	16µM*	34
c1cc(-c2ccc(CN3CCOCC3)cc2)n2ccnc2c1	-4%	-11%	·	5%	-16%	11
CCc1cccc(NC(=O)c2c(C)oc3nc(C)nc(N4CCCC4)c23)c1	-14%	2%	3%	-20%	0%	·
Cn1c(SCc2ccccc2Cl)nc2c1c(=O)[nH]c(=O)n2C	-1%	14%	·	-22%	10%	-7
CCN(Cc1ccccc1)C(=O)CN1C(=O)CSc2ccc(S(=O)(=O)N(CC)CC)cc21	-13%	?	2%	5%	?	·
Cn1c(=O)cc(Nc2ccccc2)[nH]c1=O	6%	-16%	·	3%	-18%	28
O=C(NC(c1ccc(Cl)cc1)c1cnccn1)C1CCN(Cc2ccc(Oc3ccccc3)cc2)CC1 (centres undefined)	?	15µM*	·	-99%	16µM*	·
CC1=C(C(=O)OCC(C)C)C(c2ccccc2Cl)NC(=O)N1C (centres undefined)	?	8.2µM*	-2%	-34%	13µM*	-15
COc1ccc(C(=O)N[C@H](C(=O)NCc2ccco2)C(C)C)cc1	-16%	-18%	-3%	11%	?	10
